From PubChem BioAssay (NCI)
This is part of a sample that, as a whole, favours compounds with a hit. Of some 83,000 tested, about 20% had one in any assay.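 In brief: 96-well plates, 48 h treatment, single concentration, percent growth endpoint.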 Activity calls are given as the source filed them.

System: OVCAR-3 ovarian
Test: NCI-60 one-dose screen, 48 h (100 = growth as untreated, 0 = no growth, -100 = all killed)
Settings: 10 µM unless noted
Experimental: Growth inhibition of the OVCAR-3 human tumor cell line is measured as a screen for anti-cancer activity. Cells are grown in 96 well plates and exposed to the test compound for 48 hours. Compounds are tested at a single concentration, which is 10^-5 M for most compounds. The reported endpoint is percent growth (GI% or GIPRCNT), where numbers from 0 - 100% represent growth inhibition, and numbers from -100% - 0 represent cell death. For example, a value of 40 represents 60% growth inhibition. A value of 0 means no net growth occurred over the course of the experiment. A value of -40 indicates 40% of cells at the beginning of the experiment died by the end of the experiment. A value of -100 means all cells are dead at the end of the experiment.
NCI-60 Human Tumor Cell Lines Screen was performed using the standard one-dose NCI protocol, which is described in more detail at https://dtp.cancer.gov/discovery_development/nci-60/default.htm.
Compounds with GIPRCNT values below 10 were considered active. Activity score was based on GIPRCNT using the following formula: […]
Score is 0 for GIPRCNT values of 100 or above, 50 for GIPRCNT values of 0, and 100 for GIPRCNT values of -100.

Structure (SMILES) | growth
C=Cc1nn2c(CCC(=O)c3nc4ccccc4[nH]3)nnc2s1 | 107% (inactive)
C[C@@H]1CC[C@H]2[C@@H](C)C(O)O[C@@H]3O[C@]4(C)CC[C@@H]1[C@]32OO4 (stereo not given in full) | 30.1% (inactive)
Cc1c(N(C)CS(=O)(=O)O)c(=O)n(-c2ccccc2)n1C | 118% (inactive)
CCN(CC)c1ccc(N=Nc2cc(Cl)ccc2Cl)c(NC(=O)CCC(=O)O)c1 | 96.8% (inactive)
O=C(Nc1cccc([N+](=O)[O-])c1)c1cccc(C(=O)Nc2cccc([N+](=O)[O-])c2)c1 | 71.1% (inactive)
CC(c1ccccn1)C(C)(O)C(C)c1ccccn1 (stereo not given) | 106% (inactive)
OC(c1cc(C(F)(F)F)nc2c(C(F)(F)F)cccc12)C1CCCCN1 (stereo not given) | 73.7% (inactive)
CCN(CC)CCNc1ccc(Cl)cc1Cl | 109% (inactive)
O=c1[nH]c(Cl)nc2c1cnn2-c1ccccc1 | 93.4% (inactive)
COC(=O)CCC1=C(C)C(C)=N/C1=C\c1[nH]c(-c2ccc[nH]2)cc1OC | -34.5% (active)
CC(CCC(=O)O)(NC(=O)c1ccc([N+](=O)[O-])cc1)C(=O)O (stereo not given) | 108% (inactive)
C[n+]1ccc(C#N)c2ccccc21 | 4.02% (active)
O=C1/C(=C/c2ccc([N+](=O)[O-])o2)Oc2ccc(Br)cc21 | -43.1% (active)
Nc1ccccc1-c1ccc([N+](=O)[O-])cc1 | 71.7% (inactive)
COc1ccc2c(c1)C(=O)c1c-2c(=O)n(CCCCCCC(=O)NO)c2ccccc12 | -19.6% (active)
C=C1CC[C@@H]2[C@](C)(COC(C)=O)[C@H](OC(C)=O)CC[C@@]2(C)[C@@H]1CC(Nc1ccc(S(=O)(=O)Nc2cc(C)on2)cc1)C1=CCOC1=O (stereo not given in full) | 7.95% (active)
c1ccc(-n2nnnc2-c2cccc3ccccc23)cc1 | -26.8% (active)
COc1cc(-c2cc(C(=O)Nc3nc4ccccc4s3)nc3cc(-c4ccccc4)nn23)cc(OC)c1OC | 48.1% (inactive)
CCOc1ccccc1C(=O)OCC(=O)Nc1cccc(S(=O)(=O)N(C)C)c1 | 126% (inactive)
C/C(=N/N=C(N)N)c1ccc(Cl)cc1 | 110% (inactive)

Structure (SMILES) | growth
N#CCCCCCn1c2ccccc2c2c3c(c4c5ccccc5[nH]c4c21)C(=O)N(O)C3=O | -13.4% (active)
CCC(C)CC(C)C(=O)c1c(O)ccn(OC)c1=O (stereo not given) | 47.1% (inactive)
CN(C)c1nc(N)nc(Cn2c(-c3nonc3N)nc3ccccc32)n1 | 98% (inactive)
COc1cc(/C=C2\CCC/C(=C\c3ccc(OCC4CO4)c(OC)c3)C2=O)ccc1OCC1CO1 (stereo not given) | -22.8% (active)
Clc1ccc2c(Nc3ccc4oc(NCCN5CCCC5)nc4c3)ccnc2c1 | 82.7% (inactive)
CCN1C[C@@H](C)n2c(c(O)c3c(=O)n(Cc4ccc(F)c(Cl)c4)nc(C(=O)NC)c32)C1=O | 38.1% (inactive)
CN(CC(=O)N(Cc1ccc(C2CCCCC2)cc1)c1ccc(C(=O)O)cc1)S(=O)(=O)c1c(F)c(F)c(F)c(F)c1F | -83.1% (active)
CCOC(=O)c1ccccc1OC(=O)NNc1ccccc1 | 77.7% (inactive)
C[C@]12CC[C@@H]3c4ccc(O)c([N+](=O)[O-])c4CC[C@H]3[C@@H]1CC[C@@H]2NS(=O)(=O)c1ccc(C(F)(F)F)cc1 | 23.2% (inactive)
COc1ccc2c(c1)/C(=C\c1c[nH]c3ccc(F)cc13)C(=O)N2 | 83.7% (inactive)
Cc1ccc(NC(=O)COC(=O)c2ccc(S(=O)(=O)N3CCCCCC3)cc2)cc1 | 106% (inactive)
O=C(Oc1ccc[nH]c1=O)c1cccc(Cl)c1 | 102% (inactive)
COc1ccc(-c2cc(Cc3cccs3)c(=O)n(Cn3cncn3)n2)cc1 | 113% (inactive)
COc1ccc(OC)c(/C=C/c2nc(=S)n(-c3ccc(Cl)cc3)[nH]2)c1 | 29.4% (inactive)
CCOC(=O)C1=C(COCCN)NC(C)=C(C(=O)OC)C1c1ccccc1Cl (stereo not given) | 68.5% (inactive)
CCOC(=O)c1c2c(c(C)n1Cc1ccccc1)-c1nc(N)ncc1CC2 | 125% (inactive)
Cn1cc(-c2csc(-c3c[nH]c4ncccc34)n2)c2cc(Br)cnc21 | 20.6% (inactive)
NC(=O)c1ncn([C@@H]2O[C@H](CO)[C@@H](O)[C@H]2O)n1 | 103% (inactive)
COc1cc(OC)c2cc(C(=O)O)c(=O)oc2c1 | 102% (inactive)
COc1cccc(-c2nnc(N)o2)c1 | 90.4% (inactive)
